Assay results: PubChem BioAssay
Values joined by “and” are separate entries in the source; they are usually repeats but may differ in a detail not shown here. Identical values can stand only once. Active and inactive are the calls of the source. Cut-off read from the data, not from the text of the source, unless noted: active = inhibition above about 80%; inactive = the rest.

Assays:
[1] = Wnt pathway potentiators raising nuclear beta-catenin – imaging, WNT3A-conditioned medium, mouse C2C12, NPC library, primary screen (AID 1117326; in the data active = nuclear beta-catenin stimulation mostly above about 4.2%, no sharp cut-off; inactive = mostly below about 10%); conditions: stronger effect = higher value
[2] = stimulators of insulin release from INS-1E, primary screen, cell-based, 5 mM glucose, NPC library (AID 1117329;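 active = compound raises insulin release from rat beta cells at 5 mM glucose, no numeric limit stated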); conditions: rat INS-1E insulin secretion, at 10 µM, stronger effect = higher value
[3] = growth inhibition of GSK3B-pretreated HCT116 cells – cell-based, CellTiter-Glo, 0.2 to 20 µM (AID 1117336;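 active = compounds lowering colon cancer cell viability after pretreatment blocking the GSK3B kinase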); conditions: HCT116 viability after GSK3B inhibitor, at 20 µM, stronger effect = higher value
[4] = inhibition of endothelial tube formation, primary screen, imaging, VEGF stimulated, CD31 staining, tube area, NPC library (AID 1117340;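 active = compound that reduces growth-factor-driven endothelial tube area in a mixed cell culture, no cutoff stated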); conditions: VEGF-stimulated ADSC/ECFC co-culture, at 10 µM, stronger effect = higher value
[5] = GLP1 release stimulators, primary, NCI-H716, NPC library (AID 1117341;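 active = compound raises GLP1 secretion from the human gut endocrine cells, with no numeric limit stated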); conditions: NCI-H716 cells, at 10 µM, stronger effect = higher value
[6] = HCT116 colon cancer cell growth inhibition, primary screen, CellTiter-Glo luminescence, NPC library (AID 1117342;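 active = compounds that lower survival of HCT116 colon cancer cells in the luminescence readout, no numeric limit stated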); conditions: at 20 µM (top of the series)
[7] = reduced SW480 viability measured with CellTiter-Glo, NPC library, primary (AID 1117343;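 active = compounds that lower viability of the colon cancer cells in the luminescence readout, with no numeric limit stated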); conditions: CellTiter-Glo luminescence; at 20 µM (top of the series) unless noted
[8] = NPC library primary testing for decreased DLD-1 cell viability via CellTiter-Glo (AID 1117346;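 active = compounds that lower survival of DLD-1 colon cancer cells in the luminescence readout, no cutoff given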); conditions: DLD-1 viability, CellTiter-Glo luminescence; at 20 µM (top of the series)
[9] = EMT-state selective cytotoxicity in co-culture – imaging, PC-3E GFP, TEM4-18 mCherry, primary screen (AID 1345086;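 active = compounds killing one labelled cell type while sparing the other, by normalised counts and ratio limits, not self-fluorescent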;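 for all read-outs here: cells exposed to compound for 72 h before imaging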;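 for red/green cell ratio (normalised): normalised mesenchymal count divided by normalised epithelial count so high means epithelial killing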); conditions: PC-3E GFP / TEM4-18 mCherry co-culture, imaging cell counts, at 1 µM; for red/green cell ratio (normalised): actives lie on both sides, counts scaled to control wells, 1 = unselective
[10] = viability loss with induced miR-34 in A549 – imaging, A549 dox-inducible miR-34, nuclei and caspase counts, primary screen (AID 1347080;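 active = compounds whose cell count with miR-34 switched on is under 0.7 times the count with it off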); conditions: A549 miR-34 inducible, Hoechst nuclei count, 48 h
[11] = MELAS cybrid and Rieske KO viability enhancers – cell-based, MELAS cybrids, Rieske KO mouse fibroblasts, CellTiter-Glo, primary screen (AID 1508586;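 active = mean z-score across replicates of 1.96 or higher in either the MELAS or the Rieske mutant cell line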;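 note: z relative to plate mean and SD of compound and empty wells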); conditions: low glucose
[12] = biological target: NAD(+) hydrolase SARM1 (Homo sapiens) (UniProt Q6SZW1); assay: blocking NAD cleavage by SARM1 SAM-TIR – cell lysate, NAD-Glo luminescence (AID 1508614;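 active = compound whose remaining NAD level is above about 45 nM, limit read from the data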;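 note: higher remaining NAD means stronger inhibition of SARM1 NADase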); conditions: SAM-TIR HEK293T lysate NADase, at 1 µM, stronger effect = higher value
Sequence of NAD(+) hydrolase SARM1 (Homo sapiens) (Q6SZW1 whole entry, looked up): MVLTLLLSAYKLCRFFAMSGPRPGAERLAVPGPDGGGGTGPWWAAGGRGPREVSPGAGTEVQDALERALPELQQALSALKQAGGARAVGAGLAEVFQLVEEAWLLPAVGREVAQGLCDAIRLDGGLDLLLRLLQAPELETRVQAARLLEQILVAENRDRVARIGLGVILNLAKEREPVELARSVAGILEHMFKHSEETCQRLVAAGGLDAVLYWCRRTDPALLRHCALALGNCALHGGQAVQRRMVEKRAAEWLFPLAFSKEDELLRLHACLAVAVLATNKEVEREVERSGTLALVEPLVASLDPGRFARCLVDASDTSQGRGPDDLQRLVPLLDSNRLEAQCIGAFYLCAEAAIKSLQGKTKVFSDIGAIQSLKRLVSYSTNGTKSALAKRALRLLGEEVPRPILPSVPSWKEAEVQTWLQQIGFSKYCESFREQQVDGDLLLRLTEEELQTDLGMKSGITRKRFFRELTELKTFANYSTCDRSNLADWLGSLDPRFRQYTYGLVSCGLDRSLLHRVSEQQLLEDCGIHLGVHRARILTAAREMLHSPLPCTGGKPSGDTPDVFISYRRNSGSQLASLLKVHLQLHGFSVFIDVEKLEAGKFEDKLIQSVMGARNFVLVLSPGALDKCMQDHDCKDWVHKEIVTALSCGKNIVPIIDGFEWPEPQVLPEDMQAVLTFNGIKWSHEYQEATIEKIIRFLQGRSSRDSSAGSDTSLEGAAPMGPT

[13] = growth inhibition, single agent or in combination, cell-based, chromothripsis tumors, cisplatin or BGB combos (AID 1671449); conditions: LFS_MB_P medulloblastoma cells;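 note: cells exposed for 96 hours; 0% = vehicle DMSO and 100% = killing by high DMSO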
[14] = growth inhibition, single agent and combos, cell-based, chromothripsis tumors, cisplatin or BGB combos (AID 1671450); conditions: HDN33 neuroblastoma cells, stronger effect = higher value;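 note: cells exposed to compound for four days; 0% = vehicle DMSO and 100% = cell killing by high DMSO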
[15] = growth inhibition, single agents and combos, ICB984, cell-based, cisplatin or BGB combos, synergistic combos for chromothripsis tumors (AID 1671451; call rule not given here;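 note: cells exposed for 96 hours before readout; 0% = vehicle DMSO and 100% = killing by high DMSO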); conditions: ICB984 medulloblastoma cells, drug combinations, stronger effect = higher value
[16] = growth inhibition, single agents and combos, HTB85, cell-based, BGB or cisplatin IC20 combos, synergistic combos for chromothripsis tumors (AID 1671453); conditions: HTB85 osteosarcoma cells, drug combinations, stronger effect = higher value;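 note: cells exposed for 96 hours before readout; 0% = vehicle DMSO and 100% = high DMSO killing control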
[17] = growth inhibition, MDA-MB-436, cell-based, BGB or cisplatin combos, synergistic combos for chromothripsis tumors (AID 1671458; call rule not given here;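 note: cells exposed for 96 hours; 0% = vehicle DMSO and 100% = killing by high DMSO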); conditions: MDA-MB-436 breast carcinoma growth inhibition, drug combinations, stronger effect = higher value
[18] = compounds altering viability of human ES cells (AID 493140; call rule not given here;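 note: cells exposed to compounds for four days before counting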); conditions: human embryonic stem cell survival screen; stronger effect = higher value
[19] = P. berghei load reduction in hepatocytes – cell-based, HepG2, luciferase luminescence, HepG2 viability, primary screen (AID 624349; in the data active = parasite load remaining mostly below about 12%, no sharp cut-off; inactive = mostly above about 10%;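 note: 100% = mean of DMSO negative control wells on the same plate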); conditions: P. berghei liver stage in HepG2, luciferase luminescence, concentration not given here; parasite load remaining: stronger effect = lower value; viability: measured here: HepG2 viability without parasites
[20] = measured here: epithelial PC-3E GFP cell survival
[21] = measured here: mesenchymal TEM4-18 mCherry cell survival
[22] = MELAS cybrid survival, CellTiter-Glo 48 h, stronger effect = higher value
[23] = Rieske KO mouse fibroblast survival, CellTiter-Glo 72 h
[24] = at 0.5 µM, stronger effect = higher value
[25] = measured here: combination with BGB IC20, at 0.005 µM
[26] = measured here: combination with BGB IC40, at 0.005 µM
[27] = measured here: combination with BGB IC40, at 0.05 µM
[28] = measured here: combination with cisplatin, at 0.5 µM, stronger effect = higher value
[29] = measured here: combination with cisplatin, at 5 µM, stronger effect = higher value
[30] = measured here: with BGB IC20 combination, at 0.5 µM
[31] = measured here: with cisplatin IC20 combination, at 0.5 µM

O=C(O)c1cc(=O)[nH]c(=O)[nH]1
nuclear beta-catenin stimulation ([1]; at 10 µM): 2.7% (inactive) | nuclear beta-catenin stimulation ([1]; stimulation, at 2 µM): 1.2% | insulin secretion stimulation [2]: -0.7% (inactive) | viability decrease [3]: 0.3% (inactive) | tube area decrease [4]: -4.9% (inactive) | GLP1 secretion stimulation [5]: 2.6% (inactive) | inhibition of viability [6]: 1.8% (inactive) | viability decrease (inhibition) [7]: 18.7% (inactive) | viability decrease (inhibition) [8]: 0.25% (inactive) | red/green cell ratio (normalised) [9]: 0.81 (inactive) | normalised cell number [9, 20]: 1.22 | normalised cell number [9, 21]: 0.99 | fold change ([10]; stronger effect = lower value, cell number ratio, induced over uninduced): 0.909 (inactive) and 0.91 (inactive) | fold change ([10]; measured here: relative caspase fold change +Dox/-Dox): 0.683 and 0.794 | cell count ([10]; measured here: total cells with miR-34 induction, stronger effect = lower value): 8860 and 8140 | cell count ([10]; measured here: total cells without miR-34 induction): 9750 and 8950 | z-score [11, 22]: -0.414 (inactive) | z-score [11, 23]: -0.146 | remaining NAD [12]: 10 nM (inactive) | inhibition [13, 24]: -14.8% (inactive) and 6.04% (inactive) | inhibition [13, 25]: -3.6% and -6.88% | inhibition [13, 26]: 28.3% and -31.4% | inhibition [13, 27]: -7.85% and -7.79% | inhibition [13, 28]: -24.1% and -4.55% | inhibition [13, 29]: -5.53% and -40.7% | inhibition ([14]; BGB combo, at 5 µM): 13.5% and -51.1% | inhibition ([14]; at 0.5 µM): 15.1% (inactive) and -24.6% (inactive) | inhibition ([14]; cisplatin combo, at 5 µM): 14.4% and -17.2% | inhibition [14, 30]: 10.5% and -14.2% | inhibition [14, 31]: 24.7% and -33.5% | inhibition ([14]; single agent, at 5 µM): 12.4% and -40.1% | inhibition ([15]; BGB IC20 combo, at 0.005 µM): -7.3% and -18.5% | inhibition ([15]; BGB IC40 combo, at 0.005 µM): -15.2% and -60.1% | inhibition ([15]; BGB IC40 combo, at 0.05 µM): 9.75% and -38.4% | inhibition ([15]; at 0.5 µM): 7.77% (inactive) and -27.4% (inactive) | inhibition ([15]; cisplatin combo, at 0.05 µM): 9.75% and -43.9% | inhibition ([15]; cisplatin combo, at 0.5 µM): -1.72% and -34.4% | inhibition ([15]; cisplatin combo, at 5 µM): 27.1% and -45.2% | inhibition ([15]; measured here: 5 uM single agent, at 5 µM): 8.32% and 10.3% | inhibition ([16]; at 0.5 µM): 5.03% (inactive) and -15.1% (inactive) | inhibition ([16]; measured here: with BGB IC20, at 0.5 µM): -2.41% and -19.2% | inhibition ([16]; measured here: with BGB IC20, at 5 µM): 15.1% and -5.19% | inhibition ([16]; measured here: with cisplatin IC20, at 0.5 µM): 6.2% and -21.8% | inhibition ([16]; measured here: with cisplatin IC20, at 5 µM): 13% and -19.1% | inhibition ([16]; single agent, at 5 µM): 16% and -13.4% | inhibition ([17]; at 0.5 µM): 2.87% (inactive) and -29.1% (inactive) | inhibition ([17]; measured here: BGB combination, at 0.5 µM): 7.16% and -31.6% | inhibition ([17]; measured here: BGB combination, at 5 µM): 4.32% and -38.3% | inhibition ([17]; measured here: cisplatin combination, at 0.5 µM): -8.53% and -32.8% | inhibition ([17]; measured here: cisplatin combination, at 5 µM): 21.8% and -35.6%

N=C(N=C(N)N)N1CCOCC1
survival [18]: 19.5 (inactive) | parasite load remaining [19]: 19.9% (inactive) and 108% (inactive) and 72.1% (inactive) | viability [19]: 51% and 98% and 255% | nuclear beta-catenin stimulation ([1]; at 10 µM): 1.2% (inactive) | nuclear beta-catenin stimulation ([1]; stimulation, at 2 µM): 1.4% | insulin secretion stimulation [2]: -2.5% (inactive) | viability decrease [3]: -5.75% (inactive) | tube area decrease [4]: 4.5% (inactive) | GLP1 secretion stimulation [5]: 1.9% (inactive) | inhibition of viability [6]: 14.6% (inactive) | viability decrease (inhibition) [7]: 34.4% (inactive) | viability decrease (inhibition) [8]: 4.15% (inactive) | red/green cell ratio (normalised) [9]: 0.95 (inactive) | normalised cell number [9, 20]: 0.9 | normalised cell number [9, 21]: 0.86 | z-score [11, 22]: -0.354 (inactive) and -0.415 (inactive) and 0.363 (inactive) | z-score [11, 23]: 0.794 and 0.165 and 0.626 | remaining NAD [12]: 10 nM (inactive) | inhibition [13, 24]: 0.66% (inactive) | inhibition [13, 25]: 31.7% | inhibition [13, 26]: -13.4% | inhibition [13, 27]: -9.47% | inhibition [13, 28]: 66.2% | inhibition [13, 29]: -1.14% | inhibition ([14]; BGB combo, at 5 µM): 12.3% | inhibition ([14]; at 0.5 µM): -2.43% (inactive) | inhibition ([14]; cisplatin combo, at 5 µM): 9.3% | inhibition [14, 30]: -2.61% | inhibition [14, 31]: -1.22% | inhibition ([14]; single agent, at 5 µM): 6.99%
